# This is one part of a sample in which hits are shown more often than they occur.
# Integrin act MD – qHTS for Activators of Integrin-Mediated Alleviation for Muscular Dystrophy | alpha7betagal myoblasts, beta-gal FDG fluorescence, 48 h | Potency, µM (series often up to 38.3 µM), inactives show at the top dose activation, hits mostly activators | actives 0.064% (n = 350,000);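 also: potency is read from the fitted curve at half-maximal effect; 100% = response of the positive control SU9516; nearly all actives have a fitted effect of over 60% in size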
#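 alpha7betagal+/- myoblasts (passage 13, 250/well) treated 48 h at 37C with compounds at 1:260 dilution of DMSO stock. Lysed, then beta-galactosidase activity read as FDG fluorescence (ex 480/em 540) after 30 min, with pre-read for autofluorescence.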
# ERG-DNA inh – qHTS for Small Molecule Inhibitors of the ERG Ets/DNA interaction | fluorescence polarization, His-ERG Ets domain / labelled DNA | actives 0.028% (n = 370,000) | Potency, µM (top dose mostly 76.9 µM), for inactives: at the highest dose FP activity, negative = inhibition, hits mostly inhibitors; active = well fitted inhibition curve with a large enough effect in the polarisation, with a control signal flat; inconclusive = small, poorly fitted or top-dose-only effect, or effect the other way, or a change in a side signal; inactive = no such curve, though single readings can be large or run the other way; the % refers to the polarisation;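 also: polarization taken with two DNA probes labelled with fluorescein and Texas red; potency is read from the fitted curve at half-maximal effect; % of control where 0% means no effect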
# Target sequence (P11308 whole entry, looked up, the tested form may be a part): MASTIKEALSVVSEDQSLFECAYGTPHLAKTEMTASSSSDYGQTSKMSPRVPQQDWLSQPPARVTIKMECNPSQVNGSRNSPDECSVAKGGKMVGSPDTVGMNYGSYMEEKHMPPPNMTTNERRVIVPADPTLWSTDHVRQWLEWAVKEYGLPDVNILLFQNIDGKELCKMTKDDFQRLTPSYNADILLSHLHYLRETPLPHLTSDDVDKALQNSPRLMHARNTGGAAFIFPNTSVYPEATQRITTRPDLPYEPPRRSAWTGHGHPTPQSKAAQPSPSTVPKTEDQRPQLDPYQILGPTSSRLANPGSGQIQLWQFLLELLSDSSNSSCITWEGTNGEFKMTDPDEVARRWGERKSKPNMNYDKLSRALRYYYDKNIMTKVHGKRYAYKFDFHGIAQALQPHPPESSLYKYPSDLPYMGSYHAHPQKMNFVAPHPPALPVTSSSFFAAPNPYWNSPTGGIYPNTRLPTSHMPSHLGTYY
#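 His-tagged ERG Ets domain (1 uM in the protein solution; 300mM KCl, 50mM Tris-HCl, 1mM EDTA, 1mM DTT, pH 7.5) received compound, then a probe mix of 5 nM fluorescein-DNA and 100nM Texas-615-DNA. Fluorescence polarization was read for both dyes.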
# Gal4-VP16 FLuc – VP16 counterscreen qHTS for inhibitors of ROR gamma transcriptional activity | Drosophila S2 Gal4-VP16 UAS-luciferase, luminescence, 20 h | Potency, µM (highest dose often 53.6 µM), for inactives: top-dose activity, negative = inhibition, usual class: inhibitors | actives 3.5% (n = 310,000) | AID 2546, 2010;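 also: Gal4-VP16 expression switched on by copper sulfate through the metallothionein promoter; potency is read from the fitted curve at half-maximal effect; % is scaled to controls: 0 for no effect and ±100 for the full control effect; nearly all actives have a fitted effect of over 50% in size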
# Giardia killer – Small Molecules that selectively kill Giardia lamblia: qHTS; activity change, % at 7.66 µM, hits read low; Giardia lamblia trophozoite viability; actives 0.15% (n = 340,000); AID 540267, 2011; in the data active = activity change below about -80%; inconclusive = between about -30% and that limit;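 also: parasites exposed to compound for two days anaerobically before the ATP read; % is scaled to controls: 0 for no effect and ±100 for the full control effect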
#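 Trophozoite viability was measured as ATP-dependent luminescence, read 15-30 min after reagent addition. Before that, parasites at 100 cells/well were exposed to compounds for 48 h, anaerobically, at 37 deg C.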
# RORgamma inh – qHTS for inhibitors of ROR gamma transcriptional activity; Nuclear receptor ROR-gamma (Mus musculus), P51450; Drosophila S2 Gal4-RORgamma UAS-luciferase reporter, 20 h; Potency, µM (highest dose often 53.6 µM), for the others: top-dose activity change, negative = inhibition, most hits filed as inhibitors; actives 5.4% (n = 310,000); also: potency is read from the fitted curve at half-maximal effect; % is scaled to controls: 0 for no effect and ±100 for the full control effect; nearly all actives have a fitted effect of over 60% in size
#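 Luciferase reporter read in Schneider cells carrying Gal4-RORγ (mouse) and UAS-Photinus luciferase; cells given compound 1 h before 700 uM copper sulfate induction, then incubated 20 h at ambient temperature.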
# Active calls of the source: *; ? = inconclusive; nt = not tested or not shown; ! = not confirmed by another sample; [ ] = remark or other dose. Unless noted, calls follow the shape of the dose curve; as a rule, active = well fitted curve in the direction sought with a large enough effect; inconclusive = small, poorly fitted or top-dose-only effect, or another doubt; inactive = no such curve, though single readings can be large; an effect the other way counts as inactive or inconclusive.
SMILES,Integrin act MD,ERG-DNA inh,Gal4-VP16 FLuc,Giardia killer,RORgamma inh
Cn1cc(/C=C2\SC(=O)NC2=S)c2ccccc21,1%,37%,6.3µM*,17,2.5µM*
CCn1c(C)nc2cc(C(=O)N/N=C/c3ccc(O)c(O)c3O)ccc21,-70%,1%,-6%[10 µM],10,0%
CC(=O)Oc1ccccc1N(C(C)=O)S(=O)(=O)c1cccc([N+](=O)[O-])c1,4%,-1%,-4%,-23,-18%
CCN(CC)CCCn1c(=S)[nH]c2ccc(Cl)cc2c1=O,-23%,-1%,?,-16,11µM*
Cc1ccc(CSC(Nc2ccc(F)cc2)=C(C#N)C#N)cc1,-52%,-1%,25µM*,13,?
CCN1CN(CCc2ccccc2)CNC1=S,23%,7%,?,-6,13µM*
CCOc1ccc(NC(=O)Cn2c(=O)c(CNc3ccc(CC)cc3)cc3cc4c(cc32)OCO4)cc1,nt,1%,nt,nt,nt
COC(=O)/C(=N\Nc1ccccc1)Sc1nnc(-c2ccc(OC)cc2)n1C,4%,0%,?,0,?
CN(C)c1ccc(/C=N/NC(N)=S)cc1[N+](=O)[O-],-5%,-3%,?,?,18µM*
O=[N+]([O-])c1cc(S(=O)(=O)N2CCCCCC2)ccc1F,-49%,-6%,4.5µM*,-11,5.6µM*
S=C(NCCc1ccc(Cl)cc1)NC1CCCCC1,-23%,-1%,5µM*,-5,3.5µM*
Cc1ccnc(NC(=O)Nc2ccc(Br)cc2Cl)c1,9%,33%,-16%,4,-1%
Cc1ccc(CSCCC(=O)N2CCN(c3ccc(F)cc3)CC2)cc1,nt,0%,nt,nt,nt
COc1cc(COc2cc(N)c(Cl)cc2C(=O)CCC2CCN(CCNS(C)(=O)=O)CC2)cc(OC)c1,nt,nt,16µM*,nt,16µM*
Cc1ccc(NC(=S)Nc2ccc(C(C)C)cc2)cc1S(=O)(=O)N1CCCCCC1,-51%,-3%,4.5µM*,-5,3.2µM*
CN(C)S(=O)(=O)c1cccc(COC(=O)CCNC(=O)c2ccc([N+](=O)[O-])cc2)c1,2%,13%,nt,-15,nt
S=C(Nc1ccccc1)Nc1ccccc1C#Cc1ccccc1,nt,nt,?,nt,11µM*
C=C1C(=O)O[C@@H]2[C@H]3O[C@]3(C)CC/C=C(\C)CC[C@@H]12,nt,20%,nt,9,nt
O=C(O)/C=C/c1ccc(O)cc1,32%,3%,nt,-7,nt
COC(=O)c1ccccc1NC(=S)NC(=O)COc1ccc(C(C)C)cc1,16%,-2%,?,-9,11µM*
O=C(O)COc1ccccc1/C=N/NC(=O)c1cc(-c2ccc(Cl)cc2)nc2ccccc12,23%,1%,-3%,-3,-10%
O=C(N/N=C\c1ccc(CNS(=O)(=O)c2ccc(Cl)cc2)o1)C(=O)Nc1ccc(Oc2ccccc2)cc1,18%,8%,13µM*,11,13µM*
COc1ccc(Cl)cc1NC(=S)NCCC(c1ccccc1)c1ccccc1,-43%,-8%,4.5µM*,4,7.1µM*
Cc1cc2ccccc2n2c(SCC(=O)N3CCc4ccccc4C3)nnc12,-25%,6%,18µM*,15,?
COc1ccccc1C(=O)N1c2ccccc2C(C)(c2ccc(Cl)cc2)CC1(C)C (centres undefined),nt,-7%,nt,nt,nt
SMILES,Integrin act MD,ERG-DNA inh,Gal4-VP16 FLuc,Giardia killer,RORgamma inh
COc1cc(NC(=S)NC2CC2)c(OC)cc1Cl,6%,5%,?,-9,10µM*
Cc1cc2c(nc1C)CCCCN2C[C@H](C)O/N=C\[C@@H](C)[C@H](OCc1ccccc1)C(C)C,nt,nt,-12%[10 µM],nt,-13%[10 µM]
COC(=O)c1ccc(COc2ccc(/C=N/O)cc2)o1,-6%,-10%,-25%,-26,-25%
COc1ccccc1NC(=O)C(C)OC(=O)C1CCN(S(=O)(=O)c2ccc(C)c(C)c2)CC1 (centres undefined),22%,nt,nt,7,nt
CCc1ccc(OCc2cnc(Cl)s2)cc1,-26%,2%,-9%,?,32%
COc1ccc(-c2cc(=O)oc3c4c(ccc23)OCN(Cc2cccc(OC)c2)C4)cc1,nt,-5%,nt,nt,nt
C/C(=N/Oc1nc(C)cc(C)n1)c1ccc(Cl)cc1Cl,-15%,-9%,?,-6,10µM*
OC1CCN(Cc2ccc(OCc3ccccc3)cc2)CC1,-18%,-4%,?,6,10µM*
O=C(c1c(F)cccc1F)N1CCCc2ccccc21,-7%,9%,-1%,30,-2%
COc1ccc(C(N)=O)c(OCC(=O)Nc2cc(C)on2)c1,18%,-3%,nt,7,nt
CCc1ccc2oc(C(=O)Nc3cc(Cl)ccc3OC)cc(=O)c2c1,nt,6%,nt,nt,nt
CC(=O)Nc1ccc(Cc2nc3c([nH]2)c(=O)n(C)c(=O)n3C)cc1,nt,nt,-2%,nt,-8%
Cc1cccc(-c2nnc(NC(=O)c3ccc(Cl)cc3)o2)c1,-27%,-9%,1.4µM*,?,1.4µM*
Cc1nn(C)cc1CN(C)S(=O)(=O)c1cccc([N+](=O)[O-])c1,24%,1%,3%,3,16%
O=C(CSc1ccc2ccccc2n1)N/N=C/c1ccc(O)cc1,12%,-5%,?,-12,?
CC(C)C[C@H](NC(=O)CNC(=O)[C@H](C)NC(=O)[C@H](CC(C)C)NC(=O)[C@H](CCCNC(=N)N)NC(=O)[C@H](Cc1cnc[nH]1)NC(=O)[C@@H](NC(=O)[C@@H](N)C(C)C)[C@@H](C)O)C(=O)N[C@@H](CC(C)C)C(=O)N[C@@H](CO)C(=O)N[C@@H](CCCNC(=N)N)C(=O)N[C@@H](CO)C(=O)NCC(=O)NCC(=O)N[C@H](C(=O)N[C@H](C(=O)N[C@@H](CCCCN)C(=O)N[C@@H](CC(N)=O)C(=O)N[C@@H](CC(N)=O)C(=O)N[C@@H](Cc1ccccc1)C(=O)N[C@H](C(=O)N1CCC[C@H]1C(=O)N[C@H](C(=O)N[C@@H](CC(N)=O)C(=O)N[C@H](C(=O)NCC(=O)N[C@@H](CO)C(=O)N[C@@H](CCCCN)C(=O)N[C@@H](C)C(=O)N[C@@H](Cc1ccccc1)C(N)=O)C(C)C)[C@@H](C)O)C(C)C)C(C)C)C(C)C,nt,nt,-4%,nt,-9%
O=C(NC1=NCCS1)C12CC3CC(CC(C3)C1)C2,14%,1%,22µM*,1,7.1µM*
Cc1nc2cc(NC(=O)Nc3cccc4ccccc34)ccc2n1C,8%,4%,-3%,-6,-14%
Cc1csc(SCC(=O)c2cc(C)n(Cc3cccs3)c2C)n1,-39%,7%,8.9µM*,?,6.3µM*
S=c1[nH]nc(COc2ccccc2)n1/N=C/c1cccs1,-9%,-10%,7.1µM*,1,?
Cc1ccc(-c2ccc(CCC(=O)O)o2)cc1,-11%,4%,4%,9,-11%
O=C(O)c1cc(=O)c2c3nc4ccccc4oc-3cc(=O)c2[nH]1,nt,nt,13%,nt,1%
COc1ccc(C2=C(Nc3ccc(Br)c(C)c3)c3ccccc3C2=O)cc1,nt,-2%,nt,nt,nt
Cc1cccc2sc(NNC(=O)c3ccc(S(=O)(=O)N4CCc5ccccc5C4)cc3)nc12,-42%,13%,?,12,-32%
COc1ccc(C2C(C(=O)Nc3ccc(C)cc3C)=C(C)Nc3nc4ccccc4n32)c(OC)c1 (centres undefined),nt,-7%,nt,nt,nt
S=c1[nH]ncn1NCc1ccc(Cl)cc1Cl,-32%,-18%,?,26,6.3µM*
COc1ccc2c(=O)c3c(=O)n(-c4ccccc4)c(-c4ccc(C)cc4)nc3oc2c1,-5%,6%,8%,26,-1%
